Laboratory results reported in PubChem BioAssay AID1159580 (chemical genetic matrix, 2015).
In all, about 5,500 compounds went through this assay and about 2,000 (36%) were called active. Inconclusive results (about 18%) are left out. No stated cut-off is given here; in the data, active means normalized growth mostly below about 0.91 (no sharp cut-off); inconclusive means no clear call, values can overlap the other calls; inactive means mostly above about 0.92. The list shows a part of the results.

Test: chemical genetic growth profiling, strain panel (AID 1159580);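 further: tested at 20 µM; growth read once vehicle control cultures reached saturation at 30 °C; 1 = growth at the plate median or of vehicle wells; lower values mean less growth of the strain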
Conditions: S. cerevisiae deletion strains, growth OD

Measured: normalized growth

NC1(C(=O)O)CCCCC1
inactive: locus YAL040C, strain CLN3, active compounds read low 0.993 | locus YDR363W, strain ESC2, active compounds read low 0.98 | locus YER002W, strain NOP16, active compounds read low 1.01 | locus YJR075W, strain HOC1, active compounds read low 0.992 | locus YMR263W, strain SAP30, active compounds read low 0.995 | locus YNL153C, strain GIM3, active compounds read low 0.982 | locus YNL175C, strain NOP13, active compounds read low 1.01 | locus YNL197C, strain WHI3, active compounds read low 0.992 | locus YNL224C, strain SQS1, active compounds read low 0.98 | locus YOR083W, strain WHI5 (second series), active compounds read low 0.981
